These results are taken from PubChem BioAssay (NCATS).

Each structure is given as a SMILES string. Results filed as inconclusive are left out. Unmarked numbers belong to inactive results. Calls of active or inactive are those of the source. Calls follow the shape of the dose curve; as a rule, active = well fitted inhibition curve with a large enough effect; inconclusive = small, poorly fitted or top-dose-only effect; inactive = flat fitted curve, though single readings scatter.
Potency is read from the fitted curve at half-maximal effect.

In one assay the test system is CP252. Nature of the assay: qHTS profiling for inhibitors of Plasmodium falciparum proliferation (AID 504749). Also: nearly all actives have a fitted effect of over 60% in size.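 As to activity, negative = inhibition: 0% = DMSO vehicle and full inhibition = artemisinin control.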 To be noted: P. falciparum in erythrocytes, SYBR Green DNA, 72 h; series mostly up to 28.7 µM; activity, negative = inhibition: at the top concentration. In short, it runs like this:
(§1)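 Parasite proliferation within erythrocytes, 72 h exposure. Endpoint: SYBR Green I fluorescence after overnight lysis at room temperature. Controls: 0.29 uM artemisinin, DMSO.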
(In general: qHTS replaces the single test concentration by a dilution series.)
For `CO/N=C(/C(=O)N[C@@H]1C(=O)N2C(C(=O)O)=CCS[C@H]12)c1csc(N)n1`, the “activity, negative = inhibition” value is 3.3%.

For the molecule `Cc1cc(CC(C)CC(C)(C)C)n(O)c(=O)c1` (configuration not stated), the Potency is 2.82 µM (active).

Take `CC1CCC(C(C)C)C(OC(=O)c2ccccc2O)C1` (configuration not stated): the “activity, negative = inhibition” value was 2.9%.

For the molecule `CO[C@@H]1[C@@H](OC2OC(C)C(OC3CC(C)(O)C(OC(=O)CC(C)C)C(C)O3)C(N(C)C)C2O)[C@@H](CC=O)C[C@@H](C)C(=O)/C=C\C2O[C@H]2C[C@@H](C)OC(=O)C[C@H]1OC(C)=O` (some centres not stated), the Potency was 5.01 µM (active).

For `CCC(=O)O[C@@H](OP(=O)(CCCCc1ccccc1)CC(=O)N1C[C@H](C2CCCCC2)C[C@H]1C(=O)O)C(C)C` (some centres not stated), the “activity, negative = inhibition” value is -0.0246%.

For the molecule `CC(=O)O[C@@]12CO[C@@H]1C[C@H](O)[C@@]1(C)C(=O)[C@H](O)C3=C(C)[C@@H](OC(=O)C(O)[C@@H](NC(=O)OC(C)(C)C)c4ccccc4)C[C@@](O)([C@@H](OC(=O)c4ccccc4)[C@H]21)C3(C)C` (some centres not stated), the Potency was 0.0178 µM (active).

Consider `CC1(C)S[C@@H]2[C@H](NC(=O)COc3ccccc3)C(=O)N2[C@H]1C(=O)O`, for which the “activity, negative = inhibition” value is 1.11%.

Take `CCN1/C(=C/C=C/C=C/c2sc3ccccc3[n+]2CC)Sc2ccccc21`: the Potency was 3.98 µM (active).

A further assay relates to CP256. The assay is described as above. To be noted: P. falciparum in erythrocytes, SYBR Green DNA, 72 h; series mostly up to 28.7 µM; activity, negative = inhibition: at the top concentration. In short, it runs like this: as §1
Take `CO/N=C(/C(=O)N[C@@H]1C(=O)N2C(C(=O)O)=CCS[C@H]12)c1csc(N)n1`: the “activity, negative = inhibition” value is -4.42%.

Regarding `Cc1cc(CC(C)CC(C)(C)C)n(O)c(=O)c1` (configuration not stated), the Potency is 1.26 µM (active).

On to `CC1CCC(C(C)C)C(OC(=O)c2ccccc2O)C1` (configuration not stated), for which the “activity, negative = inhibition” value is 8.19%.

Regarding `CO[C@@H]1[C@@H](OC2OC(C)C(OC3CC(C)(O)C(OC(=O)CC(C)C)C(C)O3)C(N(C)C)C2O)[C@@H](CC=O)C[C@@H](C)C(=O)/C=C\C2O[C@H]2C[C@@H](C)OC(=O)C[C@H]1OC(C)=O` (some centres not stated), the Potency was 5.01 µM (active).

`CCC(=O)O[C@@H](OP(=O)(CCCCc1ccccc1)CC(=O)N1C[C@H](C2CCCCC2)C[C@H]1C(=O)O)C(C)C` (some centres not stated): the “activity, negative = inhibition” value is 2.13%.

With `CC(=O)O[C@@]12CO[C@@H]1C[C@H](O)[C@@]1(C)C(=O)[C@H](O)C3=C(C)[C@@H](OC(=O)C(O)[C@@H](NC(=O)OC(C)(C)C)c4ccccc4)C[C@@](O)([C@@H](OC(=O)c4ccccc4)[C@H]21)C3(C)C` (some centres not stated), the Potency is 0.0316 µM (active).

Regarding `CC1(C)S[C@@H]2[C@H](NC(=O)COc3ccccc3)C(=O)N2[C@H]1C(=O)O`, the “activity, negative = inhibition” value was -3.94%.

On to `CCN1/C(=C/C=C/C=C/c2sc3ccccc3[n+]2CC)Sc2ccccc21`, for which the Potency is 4.47 µM (active).

`O=NCc1ccc([N+](=O)[O-])o1`: the “activity, negative = inhibition” value was -7.23%.
